Assay in all cases: NCI-60 one-dose screen, 48 h (100 = growth as untreated, 0 = no growth, -100 = all killed)
Common to all, as to conditions: 10 µM unless noted

Experiment [1] deals with HCT-15 colon.
Experiment [2] deals with HT29 colon.
Experiment [3] deals with SNB-19 CNS.
Experiment [4] concerns U251 CNS.
In experiment [5] the test system is PC-3 prostate.
Experiment [6] has as its system SK-MEL-5 melanoma.
For experiment [7], the system named is UACC-62 melanoma.
Experiment [8] deals with LOX IMVI melanoma.
Experiment [9] deals with SK-MEL-28 melanoma.

This note sets out measurements from PubChem BioAssay (NCI).

The panel holds about 83,000 compounds, 20% with a hit somewhere; the sample as a whole holds those more often.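 Note: values are percent growth. 100 is the growth of untreated cells, values between 100 and 0 indicate rising inhibition; between -100 and 0 indicates cell death.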 A number with no mark means an inactive call. Active and inactive are the calls of the source. The calls were made as follows: active = growth percent below 10; inactive = the rest.

On to `COc1ccc(S(=O)(=O)NCCNc2nccc(-c3c(-c4cccc(N)c4)nc4sccn34)n2)cc1`, for which the growth in [1] was 101%; in experiment [2] it was 93.5%; in experiment [3], 108%; in experiment [4] it was 104%; in [5] it was 83.6%; in [6], 98%. For the same molecule, the growth is 100% in experiment [7], 98.4% in experiment [8] and 117% in experiment [9].
Consider `COc1ccc(-c2nn(-c3ccccc3)cc2/C=C/C(=O)OCc2cn(-c3ccc(F)c(Cl)c3)nn2)cc1`, for which the growth in [1] was 88.5%; in [2], 103%; in [3] it was 85%; in [4], 101%; in [5], 60.5%; in experiment [6] it was 83.3%. Besides, the growth in experiment [7] is 80%; in experiment [8] it was 78.9%; in experiment [9], 115%.
Consider `OC(c1cccc(C(F)(F)F)c1)c1cnccc1NC1CCCCCC1` (centres undefined), for which the growth was 8.21% (active) in experiment [1]; -6.41% (active) in [2]; 69.3% in experiment [3]; -2.39% (active) in experiment [4]; 22.4% in experiment [5]; -68.2% (active) in [6]. The growth in experiment [7] is 55%; in [8], -18.7% (active); in experiment [9], -12.9% (active).
As for `C=C1CC2(OC1=O)C(=O)Nc1ccccc12` (centres undefined), the growth in experiment [1] was 23%; in experiment [2], 42.7%; in experiment [3], 88.3%; in experiment [4], 91.2%; in experiment [5] it was 73.6%; in experiment [6], 81.2%. Also, the growth was 72.9% in [7], 35.3% in [8] and 63.8% in [9].
On to `CC1=C(C)C(=O)OC([C@](C)(O)[C@]2(O)CC[C@@]3(O)[C@@H]4C[C@H]5O[C@]56CC=CC(=O)[C@]6(C)[C@H]4CC[C@]23COC(=O)c2ccc(C)o2)C1` (some centres undefined), for which the growth in [1] was -86.2% (active); in experiment [2] it was -73.6% (active); in experiment [3], -85% (active); in experiment [4] it was -85.2% (active); in experiment [5] it was -35% (active); in experiment [6] it was -80.6% (active). Besides, the figures for the growth in experiment [7], in experiment [8] and in experiment [9] were -83.3% (active), -95% (active) and -86.1% (active), respectively.
Consider `Nc1cccc(-c2nc3sccn3c2-c2ccnc(NCCCNS(=O)(=O)c3ccc(C(F)(F)F)cc3)n2)c1`, for which the growth in [1] is 1.79% (active); in experiment [2], 14%; in experiment [3] it was 29.1%; in experiment [4], 19.8%; in experiment [5], 1.93% (active); in [6] it was -90.5% (active). The growth in experiment [7] is -33.3% (active); in experiment [8], -30.2% (active); in [9], 11.2%.
For `COc1ccc(/C=C/C(=O)c2ccc(NC(=O)c3cc4cc5ccccc5nc4s3)cc2)cc1OC`, the growth in experiment [1] was 104%; in experiment [2], 101%; in [3] it was 98.8%; in experiment [4], 103%; in [5] it was 94.4%; in experiment [6], 93.5%. In addition, the growth in experiment [7] is 96.9%; in experiment [8] it was 94%; in experiment [9], 105%.
Take `CCCCCCCCCCCCCCCCCCNC(=O)[C@H]1CSC(c2ccc(OC)c(F)c2)N1` (some centres undefined): the growth in experiment [1] is 71%; in experiment [2] it was 8.84% (active); in experiment [3], 65.1%; in experiment [4], -53.1% (active); in [5], 54.2%; in [6], 23.8%. In addition, the growth in experiment [7] is -86.5% (active); in experiment [8] it was 30.1%; in [9], -74.5% (active).
As to `COc1cc(NC(N)=NCC(C)(C)COc2ccc(C(F)(F)F)cc2)cnc1C#N`, the growth in [1] was 59.9%; in experiment [2] it was 26.9%; in experiment [3], 70.6%; in experiment [4], 59.9%; in experiment [5], 49.3%; in experiment [6], 26.9%. The growth is 61.7% in experiment [7], 67.1% in experiment [8] and 85.5% in experiment [9].
Consider `CCOC(=O)c1cnc2ccc(OC)cc2c1Nc1cccc(S(=O)(=O)NC)c1`, for which the growth in experiment [1] is 82.3%; in experiment [2], 112%; in experiment [3], 89%; in experiment [4] it was 71.6%; in [5] it was 95.3%; in [6] it was 100%. Moreover, the figures for the growth in [7], in experiment [8] and in experiment [9] were 103%, 99.1% and 85.9%, respectively.
On to `CCCCCCCCCCCCCCCCCCNC(=O)[C@H]1CSC(c2ccc(F)c(OC)c2)N1` (some centres undefined), for which the growth in experiment [1] is 6.47% (active); in [2], -84.5% (active); in [3], -40.2% (active); in experiment [4], -96.6% (active); in [5], 34.1%; in experiment [6], -94.8% (active). The growth in experiment [7] is -97.2% (active); in experiment [8], 14.1%; in [9], -93.3% (active).
For `Cc1ccc(-c2nc(/C=N/Nc3cc(C)nc4ccc(Br)cc34)c(C)o2)cc1`, the growth in [1] was -83.7% (active); in [2], -70% (active); in experiment [3] it was -48.9% (active); in [4], -76.4% (active); in [5], 5.84% (active); in experiment [6], 63.8%. The growth was 86.4% in [7], -88.5% (active) in experiment [8] and -13.5% (active) in experiment [9].
In the case of `Nc1c(C(=O)Nc2cccc3c2OCCO3)sc2nc3c(cc12)C(=O)CCC3`, the growth in [1] is 30.1%; in experiment [2], 13.5%; in [3] it was 33.3%; in experiment [4], 33%; in experiment [5] it was 33.9%; in [6], 24%. Besides, the results for the growth in experiment [7], in experiment [8] and in [9] were 23.5%, 41.8% and 60%, respectively.
As for `Nc1cc(O)cc2cccnc12`, the growth in [1] is 110%; in experiment [2] it was 106%; in experiment [3], 79.4%; in [4] it was 86.7%; in [5], 78.7%; in experiment [6], 72.4%. In addition, the growth in [7] was 89.5%; in [8], 51.2%; in experiment [9] it was 112%.
On to `Fc1ccc(Cc2ccc(F)cc2)cc1`, for which the growth in experiment [1] was 116%; in experiment [2], 111%; in experiment [3] it was 102%; in experiment [4], 98.5%; in [5] it was 102%; in [6] it was 101%. The growth in experiment [7] is 101%; in [8], 97.9%; in experiment [9], 105%.
For the molecule `CC(C)C1=C[C@@]23CC[C@@H]4[C@](C)(CCC[C@@]4(C)C(=O)OCC#CCN4CCCC4)[C@H]2C[C@@H]1[C@H]1C(=O)OC(=O)[C@H]13`, the growth in experiment [1] was 90.6%; in [2], 90.7%; in [3], 97.4%; in [4] it was 100%; in experiment [5] it was 77.8%; in experiment [6] it was 91.3%. Further, the growth is 82.1% in experiment [7], 89.1% in experiment [8] and 101% in [9].
